Experimental data taken from PubChem BioAssay (NCATS).
Records with an inconclusive call do not appear. A call without a number means that no potency is given here. Calls of active or inactive are those of the source. Unless noted, calls come from the whole dose curve; as a rule, active = well fitted curve in the direction sought with a large enough effect; inconclusive = small, poorly fitted or top-dose-only effect, or another doubt; inactive = no such curve, though single readings can be large; an effect the other way counts as inactive or inconclusive.

Assays:
[1] = MultiTox-Fluor Cytotoxicity Assay - LYMP1-002 - Dead Cells (AID 960); note: nearly all actives have a fitted effect of over 60% in size
Method in brief: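 Acute cytotoxicity in a human lymphoblastoid line is scored as rising dead-cell protease signal after 16 hr exposure at 37 C, measured fluorometrically (485/520).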

[2] = MultiTox-Fluor Cytotoxicity Assay - LYMP1-001 - Dead Cells (AID 946)
Method in brief: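 LYMP1-001 lymphoblastoid cells (2500/well) treated 16 h at 37 C. Dead-cell protease cleavage of bis-AAF-R110 read at Ex/Em 485/520. Normalized to DMSO and 15 uM tetraoctylammonium bromide; AC50 from Hill fits.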

[3] = MultiTox-Fluor Cytotoxicity Assay - LYMP1-001 - Live Cells (AID 947); note: potency is the fitted concentration of half-maximal effect
[4] = Cell Viability - LYMP1-002 - Assay at 16 hr (AID 948); note: potency is the fitted concentration of half-maximal effect
Method in brief: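 Seed 2500 LYMP1-002 cells per well in complete medium and hold 5 hr at 37 C. Add compound across a concentration series and incubate 16 hr at 37 C. Add CellTiter-Glo, wait 30 min at room temperature, read luminescence.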

[5] = MultiTox-Fluor Cytotoxicity Assay - LYMP1-002 - Live Cells (AID 955); note: potency is the fitted concentration of half-maximal effect
Method in brief: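 Cytotoxicity in the human lymphoblastoid line LYMP1-002 is measured as loss of live-cell protease activity after 16 h treatment in complete culture medium. AC50 is derived from Hill-equation fits of qHTS concentration-response data.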

[6] = MultiTox-Fluor Cytotoxicity Assay - LYMP1-003 - Dead Cells (AID 961); note: nearly all actives have a fitted effect of over 70% in size; note: potency is the fitted concentration of half-maximal effect
Method in brief: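 LYMP1-003 human lymphoblastoid cells (2500/well) exposed to compound 16 h at 37 C in complete medium; dead-cell protease read with bis-AAF-R110 fluorescence (Ex/Em 485/520) after 60 min at room temperature. Normalized to DMSO and 15 uM tetraoctylammonium bromide; AC50 from Hill fit.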

[7] = MultiTox-Fluor Cytotoxicity Assay - LYMP1-003 - Live Cells (AID 962); note: potency is the fitted concentration of half-maximal effect
Method in brief: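 Cells plated at 2500 per well and incubated 5 hr; compounds added and incubated 16 hr at 37 C; MultiTox-Fluor reagent added for 60 min at room temperature; fluorescence of liberated AFC measured at 405/510 nm.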

[8] = Cell Viability - LYMP1-003 - Assay at 24 hr (AID 963); note: potency is the fitted concentration of half-maximal effect
Method in brief: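 Acute toxicity in LYMP1-003 lymphoblastoid cells: 24 hr compound treatment at 37 C, ATP measured with CellTiter-Glo after 30 min at room temperature. AC50 derived by fitting the Hill equation to qHTS titrations.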

[9] = Cell Viability - LYMP1-003 - Assay at 40 hr (AID 964); note: nearly all actives have a fitted effect of over 60% in size; note: potency is the fitted concentration of half-maximal effect
Method in brief: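 This qHTS cytotoxicity screen treats human lymphoblastoid cells (LYMP1-003) with compounds for 40 hr and quantifies cellular ATP via luciferase luminescence.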

[10] = Cell Viability - LYMP2-003 (AID 965);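 note: cells exposed to compounds for 24 h before reading; nearly all actives have a fitted effect of over 50% in size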
Method in brief: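 Seed 2500 lymphoblastoid cells/well; incubate 5 hr, 37 C; add compounds; incubate 24 hr, 37 C; add CellTiter-Glo, 30 min RT; read luminescence. AC50 from Hill fit.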

[11] = Cell Viability - LYMP2-004 (AID 966); note: nearly all actives have a fitted effect of over 65% in size; note: potency is the fitted concentration of half-maximal effect
Method in brief: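 Acute toxicity is scored as a concentration-dependent drop in intracellular ATP, quantified by luciferase luminescence, in human lymphoblastoid cells exposed to compound for 24 hr. AC50 derives from Hill-equation modelling.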

[12] = Cell Viability - LYMP2-005 (AID 967);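 note: series mostly up to about 92 µM; cells exposed to compound for 24 h at 37 °C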
Method in brief: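 Acute cytotoxicity is scored as a concentration-dependent drop in intracellular ATP in human lymphoblastoid LYMP2-005 cells after 24 h compound treatment. ATP is quantified by luciferase luminescence, and AC50 is derived by Hill-equation modelling.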

[13] = target: Pyruvate kinase (Leishmania mexicana) (UniProt Q27686); assay: qHTS Validation Assay for Inhibitors of Leishmania Mexicana Pyruvate Kinase (AID 945)
Sequence of Pyruvate kinase (Leishmania mexicana) (Q27686 2-499 E452W): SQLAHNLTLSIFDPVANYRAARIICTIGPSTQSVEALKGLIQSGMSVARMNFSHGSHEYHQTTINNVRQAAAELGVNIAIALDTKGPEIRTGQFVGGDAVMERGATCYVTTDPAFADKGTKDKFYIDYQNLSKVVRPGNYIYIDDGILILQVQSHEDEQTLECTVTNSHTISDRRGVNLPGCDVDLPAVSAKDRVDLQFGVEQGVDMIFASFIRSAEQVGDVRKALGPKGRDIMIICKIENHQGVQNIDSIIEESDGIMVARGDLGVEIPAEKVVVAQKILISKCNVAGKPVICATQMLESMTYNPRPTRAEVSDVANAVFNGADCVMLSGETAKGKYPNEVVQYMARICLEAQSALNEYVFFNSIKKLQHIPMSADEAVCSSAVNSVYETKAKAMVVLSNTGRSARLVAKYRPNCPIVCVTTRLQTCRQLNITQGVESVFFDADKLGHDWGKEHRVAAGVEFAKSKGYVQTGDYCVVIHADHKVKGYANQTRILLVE
Method in brief: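 LmPYK E451W 0.2 nM; 0.5 mM PEP, 0.1 mM ADP, 7 mM MgCl2, 50 mM KCl, imidazole pH 7.2, 0.01% Tween 20, 0.05% BSA; 1 h RT; PKLight luminescence; DMSO-normalized.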

[14] = target: Pyruvate kinase PKM (Homo sapiens) (UniProt P14618); assay: qHTS Assay for Activators of Human Muscle Pyruvate Kinase (AID 954; active = well fitted curve in the direction sought with a large enough effect, not every such curve was filed as active)
Sequence of Pyruvate kinase PKM (Homo sapiens) (P14618 whole entry, looked up): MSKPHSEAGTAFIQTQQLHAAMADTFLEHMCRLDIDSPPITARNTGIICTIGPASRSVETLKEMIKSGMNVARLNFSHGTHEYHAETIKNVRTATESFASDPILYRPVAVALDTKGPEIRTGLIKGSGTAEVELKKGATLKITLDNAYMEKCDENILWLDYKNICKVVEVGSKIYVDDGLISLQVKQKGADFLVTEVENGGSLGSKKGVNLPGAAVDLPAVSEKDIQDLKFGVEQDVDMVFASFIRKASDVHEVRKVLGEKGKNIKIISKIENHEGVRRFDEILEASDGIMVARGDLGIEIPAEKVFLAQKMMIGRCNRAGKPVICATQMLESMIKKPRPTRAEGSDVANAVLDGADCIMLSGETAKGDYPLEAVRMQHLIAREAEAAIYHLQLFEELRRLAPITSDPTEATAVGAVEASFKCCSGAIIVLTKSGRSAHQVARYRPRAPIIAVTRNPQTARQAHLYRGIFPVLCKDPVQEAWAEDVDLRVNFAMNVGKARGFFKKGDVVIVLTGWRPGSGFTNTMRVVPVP
Method in brief: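 Purified human PKM2 (0.1 nM) with 0.5 mM PEP (Km) and 0.1 mM ADP in 50 mM imidazole pH 7.2, KCl, MgCl2, 1 h at room temperature; ATP formed read by coupled luciferase luminescence. Normalized to no-enzyme/110 uM thiadiazolimine inhibition; 0.3 nM enzyme column for activation.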

[15] = target: Alpha-galactosidase (Coffea arabica) (UniProt Q42656); assay: Counterscreen for Glucocerebrosidase Inhibitors: qHTS Assay for Coffee Bean alpha-Galactosidase at pH 4.5 (AID 957); note: series mostly up to about 77 µM
Sequence of Alpha-galactosidase (Coffea arabica) (Q42656 whole entry, looked up): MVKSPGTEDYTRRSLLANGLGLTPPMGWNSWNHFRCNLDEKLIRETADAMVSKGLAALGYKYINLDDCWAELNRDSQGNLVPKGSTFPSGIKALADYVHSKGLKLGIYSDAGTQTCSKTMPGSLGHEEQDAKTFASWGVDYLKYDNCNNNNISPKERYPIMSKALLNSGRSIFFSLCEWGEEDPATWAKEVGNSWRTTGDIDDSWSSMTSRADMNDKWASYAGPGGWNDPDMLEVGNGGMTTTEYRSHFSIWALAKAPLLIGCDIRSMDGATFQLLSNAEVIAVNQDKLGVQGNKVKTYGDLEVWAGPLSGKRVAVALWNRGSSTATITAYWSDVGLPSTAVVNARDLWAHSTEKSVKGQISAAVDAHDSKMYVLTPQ
Method in brief: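 AC50 values derive from Hill-equation modeling of concentration-response data, normalized to no-enzyme and full-activity controls. The pH 4.5 citrate assay used 2 nM coffee bean enzyme and 80 uM fluorogenic substrate for 20 min.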

SMILES | Potency [1] | Potency [2] | Potency [3] | Potency [4] | Potency [5] | Potency [6] | Potency [7] | Potency [8] | Potency [9] | Potency [10] | Potency [11] | Potency [12] | Potency [13] | outcome [14] | outcome [15]
COc1ccc2c(c1OC)C(=O)OC2C1c2cc3c(cc2CCN1C)OCO3 (stereo not given) | inactive | – | – | – | – | – | – | – | – | – | – | – | – | – | –
O=C1CCO1 | inactive | – | – | – | – | – | – | – | – | – | – | – | – | – | –
NNC(N)=O | inactive | inactive | inactive | inactive | inactive | inactive | inactive | inactive | inactive | inactive | inactive | inactive | – | – | –
O=[N+]([O-])c1ccc(F)c([N+](=O)[O-])c1 | inactive | inactive | inactive | inactive | inactive | inactive | inactive | inactive | inactive | inactive | inactive | inactive | – | – | –
[O]=[Cd] | inactive | inactive | inactive | inactive | inactive | inactive | inactive | inactive | inactive | inactive | inactive | inactive | – | – | –
CCN(CCCl)Cc1ccccc1Br | – | – | – | – | – | – | – | – | – | – | – | – | inactive | inactive | –
COC1=CC(=O)O[C@@H](/C=C/c2ccccc2)C1 | inactive | inactive | inactive | inactive | inactive | inactive | inactive | inactive | inactive | inactive | inactive | inactive | – | – | –
C[C@H]1CC[C@@H]2[C@@H](C)[C@H]3[C@H](C[C@H]4[C@@H]5CC=C6CC(O[C@@H]7O[C@H](CO)[C@H](O)[C@H](O[C@@H]8O[C@H](CO)[C@@H](O)[C@H](O)[C@H]8O)[C@H]7O[C@H]7O[C@@H](C)[C@H](O)[C@@H](O)[C@H]7O)CC[C@]6(C)[C@H]5CC[C@]34C)N2C1 (stereo not given in full) | inactive | – | 31.6 µM (active) | 31.6 µM (active) | 12.6 µM (active) | 20 µM (active) | 25.1 µM (active) | 20 µM (active) | 39.8 µM (active) | – | 50.1 µM (active) | – | – | – | –
CC(C)(C)c1cc(O)ccc1O | inactive | inactive | inactive | inactive | inactive | inactive | inactive | inactive | inactive | inactive | 39.8 µM (active) | – | – | – | –
N#CC(C#N)=Cc1cc(O)c(O)c(O)c1 | – | – | – | – | – | – | – | – | – | – | – | – | inactive | inactive | –
CC(C)CCON=O | inactive | inactive | – | inactive | inactive | inactive | inactive | inactive | inactive | inactive | inactive | inactive | – | – | –
O=[N+]([O-])c1ccccc1 | inactive | inactive | inactive | inactive | inactive | inactive | inactive | inactive | inactive | inactive | inactive | inactive | – | – | –
CCOC(=O)c1ccccc1C(=O)OCC | inactive | inactive | inactive | inactive | inactive | inactive | inactive | inactive | inactive | inactive | inactive | inactive | – | – | –
O=Cc1ccco1 | inactive | inactive | inactive | inactive | inactive | inactive | inactive | inactive | inactive | inactive | inactive | inactive | – | – | –
S=C=S | inactive | inactive | inactive | inactive | inactive | inactive | inactive | inactive | inactive | inactive | inactive | inactive | – | – | –
C=CCN=C=S | inactive | inactive | inactive | inactive | inactive | inactive | inactive | inactive | inactive | inactive | inactive | inactive | – | – | –
c1ccc2cc(CC3=NCCN3)ccc2c1 | – | – | – | – | – | – | – | – | – | – | – | – | inactive | inactive | inactive
O=C(O)C(Cl)(Cl)Cl | inactive | inactive | inactive | inactive | inactive | inactive | inactive | inactive | inactive | inactive | inactive | inactive | – | – | –
